Values joined by “and” are separate entries in the source; they are usually repeats but may differ in a detail not shown here. Equal entries are not always repeated. Among all 360,000 compounds or so, about 1,600 (0.44%) were called active.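 Rule for the calls: active = every replicate showing at least 50% inhibition; inconclusive = mean inhibition at least 50% but not in every replicate; inactive = the rest.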 The sample as a whole holds a higher share of actives than the screen did. More than one record can exist for a structure, and the calls need not agree.
These compounds were tested against DNA repair protein RAD52 homolog (Homo sapiens) (UniProt P43351) (assay: RAD52 DNA annealing inhibitors, primary screen, biochemical, FRET, single point, set 2 (AID 651710)). Settings: recombinant RAD52 DNA annealing, FRET fluorescence; at 18.7 µM; stronger effect = higher value.
DNA repair protein RAD52 homolog (Homo sapiens), sequence (P43351 whole entry, looked up): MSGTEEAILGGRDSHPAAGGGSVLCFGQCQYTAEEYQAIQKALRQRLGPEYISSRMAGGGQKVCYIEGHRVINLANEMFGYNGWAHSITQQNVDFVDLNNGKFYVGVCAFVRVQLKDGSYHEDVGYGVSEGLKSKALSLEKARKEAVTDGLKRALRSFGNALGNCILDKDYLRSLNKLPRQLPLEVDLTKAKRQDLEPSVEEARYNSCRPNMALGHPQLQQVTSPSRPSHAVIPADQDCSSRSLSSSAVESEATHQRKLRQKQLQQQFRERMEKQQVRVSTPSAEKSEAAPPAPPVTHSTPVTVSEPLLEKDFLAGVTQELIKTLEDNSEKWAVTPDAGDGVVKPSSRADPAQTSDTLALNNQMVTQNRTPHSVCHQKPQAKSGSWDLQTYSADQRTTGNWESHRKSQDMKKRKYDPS

With COCC(=O)N1CC(=O)N2[C@H](C1)[C@H](c1ccc(C#CC3CCCCC3)cc1)[C@@H]2CO as the compound, how does the inhibition read?
The inhibition was 6.1% (inactive).

For C[C@@H](O)C#Cc1ccc([C@H]2[C@@H](CO)N3CCCCN(CC4CC4)C[C@@H]23)cc1, which inhibition is on record?
The inhibition was -24.5% (inactive).

For C[C@@H]1CN([C@@H](C)CO)C(=O)CCCn2nncc2CO[C@H]1CN(C)C(=O)Nc1ccc(C(F)(F)F)cc1, which inhibition is on record?
Its inhibition is -10.9% (inactive) and -1.52% (inactive).

With CCN(CC)C(=O)CC(c1ccc2c(c1)OCO2)c1c(OC)cc(OC)c2c(-c3ccccc3)cc(=O)oc12 (stereo not given) as the compound, how does the inhibition read?
The inhibition was -104% (inactive).

How did the inhibition turn out when CN(C)CCNC(=O)c1ccc(-c2cn3c(-c4ccc(Oc5ccccc5)cc4)cnc3cn2)cc1 was run?
The inhibition was 85.7% (active).

For Cn1cnc(S(=O)(=O)N[C@H]2C=C[C@H](CC(=O)NCC3CCCCC3)O[C@@H]2CO)c1, which inhibition is on record?
The inhibition was 2.08% (inactive).

How did the inhibition turn out when CCCNC(=O)N1[C@@H]2CNC[C@H]1C2c1ccc(-c2ccccc2)cc1 (stereo not given in full) was run?
Its inhibition is -12.3% (inactive) and 2.3% (inactive).

Which inhibition does the source give for Cc1oc2c(c1C(=O)N1CCOCC1)C(=O)c1ccccc1C2=O here?
Its inhibition is -120% (inactive).

Which inhibition does the source give for CC(=O)Nc1cc(-c2cccc(CO)c2)cn2c(-c3cccc(C(F)(F)F)c3)cnc12 here?
The inhibition was -17.3% (inactive).

With COc1ccc(NC(=O)N(C)C[C@@H]2Oc3ccc(NC(=O)CCC(F)(F)F)cc3C(=O)N([C@@H](C)CO)C[C@H]2C)cc1 as the compound, how does the inhibition read?
The inhibition was -4.28% (inactive).

With COc1ccc(-c2ccc([C@@H]3[C@@H](CO)N4CCCCN(C(=O)NC(C)C)C[C@H]34)cc2)cc1 as the compound, how does the inhibition read?
The inhibition was 0.301% (inactive).

O=C(C1CCCC1)N1[C@H](CO)[C@@H](c2ccccc2)C12CN(CCC(F)(F)F)C2 was tested. Which inhibition did it give?
The inhibition was 6.31% (inactive).

With C[C@@H]1CN([C@H](C)CO)C(=O)Cc2cc(NC(=O)CCCN(C)C)ccc2O[C@@H]1CN(C)Cc1ccc(Oc2ccccc2)cc1 as the compound, how does the inhibition read?
Its inhibition is 54.4% (inactive).

Which inhibition does the source give for O=S(=O)(c1ccccc1)N1CCCCN2[C@H](C1)[C@H](c1ccc(-c3ccccc3)cc1)[C@@H]2CO here?
The inhibition was -26.6% (inactive).

CO[C@H]1CN(C)C(=O)c2ccc(NC(=O)c3cnccn3)cc2OC[C@H](C)N(C)C[C@@H]1C was tested. Which inhibition did it give?
Its inhibition is 2.76% (inactive).

How did the inhibition turn out when Cc1cc2oc3ccc(NCCC4CCCN4C)cc3c(=O)c2cc1C (stereo not given) was run?
The inhibition was 60.4% (active).

How did the inhibition turn out when COc1ccc(-c2cn(CC[C@H]3CC[C@@H](NC(=O)CCN4CCCCC4)[C@H](CO)O3)nn2)cc1 was run?
Its inhibition is -7.25% (inactive).

CC(=O)c1cccc(-c2cnc3c(NC=O)cc(-c4ccc(N(C)C)cc4)cn23)c1 was tested. Which inhibition did it give?
Its inhibition is -47.5% (inactive).

For C[C@H]1CN([C@@H](C)CO)C(=O)c2cc(NC(=O)CCC(F)(F)F)ccc2O[C@H]1CN(C)Cc1ccc(C(=O)O)cc1, which inhibition is on record?
Its inhibition is -6.5% (inactive).

With CN(C)CCNC(=O)c1ccc(Cl)c2cc3ccccc3nc12 as the compound, how does the inhibition read?
The inhibition was 94.5% (active).

Which inhibition does the source give for C[C@@H]1CCCCO[C@@H](CN(C)C)[C@@H](C)CN([C@H](C)CO)C(=O)c2cc(NC(=O)c3ccncc3)ccc2O1 here?
The inhibition was -19.4% (inactive).

CCN(CC)CCOc1ccc2c(c1)C(=NNC(=O)c1ccccn1)c1cc(OCCN(CC)CC)ccc1-2 was tested. Which inhibition did it give?
The inhibition was 108% (active).

For COCC(=O)Nc1ccc2c(c1)OC[C@H](C)NC[C@H](C)[C@H](OC)CN(C)C2=O, which inhibition is on record?
Its inhibition is -2.26% (inactive).

How did the inhibition turn out when COc1ccc(S(=O)(=O)Nc2ccc3c(c2)C(=O)N([C@H](C)CO)C[C@@H](C)[C@H](CN(C)Cc2ccccc2)O3)cc1 was run?
The inhibition was 12.7% (inactive).

With Cc1ccccc1-c1ccc(C2[C@@H]3CN(C(=O)C4CCCCC4)C[C@H]2N3)cc1 (stereo not given in full) as the compound, how does the inhibition read?
The inhibition was 54.8% (active) and 0.102% (inactive).

How did the inhibition turn out when Cc1cccc(NC(=S)NC23CN4CN(CN(C4)C2)C3)c1 was run?
The inhibition was 82.8% (active).

With O=C(c1ccccc1)N1CCN(c2cc(-c3ccccc3)nc3cc(-c4cccc(Cl)c4)nn23)CC1 as the compound, how does the inhibition read?
Its inhibition is -9.17% (inactive).

Cc1c(CCO)sc[n+]1CC(=O)OC12CC3CC(CC(C3)C1)C2 was tested. Which inhibition did it give?
Its inhibition is 9.07% (inactive).

With CSc1ccccc1NC(=O)COC(=O)CCCOc1ccc(C)cc1 as the compound, how does the inhibition read?
The inhibition was -13.4% (inactive).

Which inhibition does the source give for CCCc1cn(CC[C@H]2CC[C@@H](NC(=O)C3CCOCC3)[C@@H](CO)O2)nn1 here?
Its inhibition is -2.7% (inactive).

How did the inhibition turn out when Cc1ccc2c(c1)C1CN(C)CCC1N2S(=O)(=O)c1cccc(F)c1 (stereo not given) was run?
The inhibition was -19.1% (inactive).

With CN1CCN(C2Cc3ccc(Cl)cc3Sc3ccc(F)cc32)CC1 (stereo not given) as the compound, how does the inhibition read?
The inhibition was 54.5% (active).

Which inhibition does the source give for CCN(CC(=O)Nc1ccc(NC(C)=O)cc1)C(=O)C1CC(=O)N(Cc2ccc(C)cc2)C1 (stereo not given) here?
Its inhibition is -6.68% (inactive).

Which inhibition does the source give for Cc1noc(C)c1NC(=O)Nc1cccc2c1O[C@@H](CN(C)C(=O)Nc1ccc(C(F)(F)F)cc1)[C@@H](C)CN([C@@H](C)CO)C2=O here?
Its inhibition is -2.22% (inactive).

O=C(C[C@@H]1CC[C@@H]2[C@H](COC[C@H](O)CN2S(=O)(=O)c2ccc(Cl)cc2)O1)N[C@@H]1CCN(Cc2ccccc2)C1 was tested. Which inhibition did it give?
Its inhibition is 17.8% (inactive).
